Records with an inconclusive call do not appear. Calls of active or inactive are those of the source.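 The calls were made as follows, unless noted: active = normalized viability below 100% at a tested concentration; inactive = the rest.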
Key:
[1] = viability loss in pontine glioma line – cell-based, SU-DIPG-XVII, MIPE5.0, CellTiter-Glo, qHTS, dose response (AID 1347060; cut-off not given, nearly all actives have AC50 up to about 26 µM;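 also: cells exposed to compound for 48 hours before viability readout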); settings: CellTiter-Glo ATP luminescence
[2] = viability loss in pontine glioma line – cell-based, SU-DIPG-XIII, MIPE4.0, CellTiter-Glo, qHTS, dose response (AID 1347061; cut-off not given, nearly all actives have AC50 up to about 37 µM;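 also: cells exposed to compound for 48 hours before readout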); settings: CellTiter-Glo ATP luminescence
[3] = viability loss in pontine glioma line – cell-based, SU-DIPG-IV, MIPE4.0, CellTiter-Glo, qHTS, dose response (AID 1347063; cut-off not given, nearly all actives have AC50 up to about 30 µM;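 also: compound exposure lasted 48 hours before the viability readout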); settings: CellTiter-Glo ATP luminescence
[4] = viability loss in pontine glioma line – cell-based, SU-DIPG-XIII, MIPE5.0, CellTiter-Glo, qHTS, dose response (AID 1347064; cut-off not given, nearly all actives have AC50 up to about 23 µM;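 also: cells exposed to compound for 48 hours before the viability read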); settings: CellTiter-Glo ATP luminescence
[5] = viability loss in pontine glioma line – cell-based, SU-DIPG-XXV, MIPE5.0, CellTiter-Glo, qHTS, dose response (AID 1347065; cut-off not given, nearly all actives have AC50 up to about 26 µM;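 also: cells exposed to compound for 48 hours before ATP readout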); settings: CellTiter-Glo ATP luminescence
[6] = growth inhibition of DIPG cells – cell-based, MIPE5.0 library, qHTS (AID 1347068; cut-off not given, nearly all actives have IC50 up to about 30 µM;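 also: cells exposed to compound for 48 hours before viability readout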); settings: SU-DIPG-XXV viability
[7] = viability loss with induced miR-34 in A549 – imaging, A549 dox-inducible miR-34, nuclei and caspase counts, primary screen (AID 1347080;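 active = compounds whose cell count with miR-34 switched on is under 0.7 times the count with it off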); settings: A549 miR-34 inducible, Hoechst nuclei count, 48 h
[8] = compounds altering HSF1 focus formation in cells – imaging, Selleck Cancer Library (AID 1347162; in the data active = plate-normalised HSF1 focus index below about 0.46); settings: human cells, HSF1 nuclear foci imaging, at 10 µM; SSMD: measured here: HSF1 foci SSMD mean; cell count: measured here: cell number; plate-normalised HSF1 focus index: stronger effect = lower value
[9] = MELAS cybrid and Rieske KO viability enhancers – cell-based, MELAS cybrids, Rieske KO mouse fibroblasts, CellTiter-Glo, primary screen (AID 1508586;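 active = mean z-score across replicates of 1.96 or higher in either the MELAS or the Rieske mutant cell line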;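 also: z relative to plate mean and SD of compound and empty wells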); settings: low glucose
[10] = drug combination growth inhibition, ovarian cancer – cell-based, oncology-focused library, rucaparib conditional, profiling panel (AID 1508598); settings: patient-derived ovarian cancer cells, CellTiter-Glo viability, 144 h, stronger effect = lower value
[11] = growth inhibition of DIPG cells – cell-based, MIPE4.0 library, CellTiter-Glo luminescence, qHTS (AID 1347066; cut-off not given, nearly all actives have AC50 up to about 30 µM;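 also: cells exposed to compound for 48 hours before readout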); settings: SU-DIPG-VI viability, CellTiter-Glo ATP luminescence
[12] = stronger effect = lower value, cell number ratio, induced over uninduced
[13] = measured here: relative caspase fold change +Dox/-Dox
[14] = measured here: total cells with miR-34 induction, stronger effect = lower value
[15] = measured here: total cells without miR-34 induction
[16] = MELAS cybrid survival, CellTiter-Glo 48 h, stronger effect = higher value
[17] = Rieske KO mouse fibroblast survival, CellTiter-Glo 72 h

CS(=O)(=O)N1CCN(Cc2cc3nc(-c4cccc5[nH]ncc45)nc(N4CCOCC4)c3s2)CC1
1: z-score [9, 17]
active: AC50 [1] 1.18 µM | AC50 [2] 5.26 µM | AC50 [3] 0.166 µM | AC50 [4] 1.32 µM | AC50 [5] 0.661 µM | IC50 [6] 4.17 µM | z-score [9, 16] 3.74 | viability ([10]; at 0.000305 µM, OCI-P5x cells, with rucaparib 20 µM, 100% = cells with rucaparib alone) 98.9% | viability ([10]; at 0.000305 µM, OCI-P5x cells, without rucaparib) 94.9% | viability ([10]; at 0.00122 µM, OCI-P5x cells, with rucaparib 20 µM, 100% = cells with rucaparib alone) 98.2% | viability ([10]; at 0.00122 µM, OCI-P5x cells, without rucaparib) 92.1% | viability ([10]; at 0.00488 µM, OCI-P5x cells, with rucaparib 20 µM, 100% = cells with rucaparib alone) 94.4% | viability ([10]; at 0.00488 µM, OCI-P5x cells, without rucaparib) 93.2% | viability ([10]; at 0.0195 µM, OCI-P5x cells, with rucaparib 20 µM, 100% = cells with rucaparib alone) 96.3% | viability ([10]; at 0.0195 µM, OCI-P5x cells, without rucaparib) 87.5% | viability ([10]; at 0.0781 µM, OCI-P5x cells, with rucaparib 20 µM, 100% = cells with rucaparib alone) 92.7% | viability ([10]; at 0.0781 µM, OCI-P5x cells, without rucaparib) 88.1% | viability ([10]; at 0.313 µM, OCI-P5x cells, with rucaparib 20 µM, 100% = cells with rucaparib alone) 72.6% | viability ([10]; at 0.313 µM, OCI-P5x cells, without rucaparib) 78.2% | viability ([10]; at 1.25 µM, OCI-P5x cells, with rucaparib 20 µM, 100% = cells with rucaparib alone) 82.3% | viability ([10]; at 1.25 µM, OCI-P5x cells, without rucaparib) 82.1% | viability ([10]; at 5 µM, OCI-P5x cells, with rucaparib 20 µM, 100% = cells with rucaparib alone) 54.2% | viability ([10]; at 5 µM, OCI-P5x cells, without rucaparib) 70.8%
6530: cell count [8]
inactive: fold change [7, 12] 0.864 | plate-normalised HSF1 focus index [8] 0.899 | viability ([10]; at 0.000305 µM, OCI-C5x cells, with rucaparib 10 µM, 100% = cells with rucaparib alone) 111% | viability ([10]; at 0.000305 µM, OCI-C5x cells, without rucaparib) 127% | viability ([10]; at 0.00122 µM, OCI-C5x cells, with rucaparib 10 µM, 100% = cells with rucaparib alone) 121% | viability ([10]; at 0.00122 µM, OCI-C5x cells, without rucaparib) 119% | viability ([10]; at 0.00488 µM, OCI-C5x cells, with rucaparib 10 µM, 100% = cells with rucaparib alone) 109% | viability ([10]; at 0.00488 µM, OCI-C5x cells, without rucaparib) 120% | viability ([10]; at 0.0195 µM, OCI-C5x cells, with rucaparib 10 µM, 100% = cells with rucaparib alone) 111% | viability ([10]; at 0.0195 µM, OCI-C5x cells, without rucaparib) 118% | viability ([10]; at 0.0781 µM, OCI-C5x cells, with rucaparib 10 µM, 100% = cells with rucaparib alone) 114% | viability ([10]; at 0.0781 µM, OCI-C5x cells, without rucaparib) 108% | viability ([10]; at 0.313 µM, OCI-C5x cells, with rucaparib 10 µM, 100% = cells with rucaparib alone) 105% | viability ([10]; at 0.313 µM, OCI-C5x cells, without rucaparib) 107% | viability ([10]; at 1.25 µM, OCI-C5x cells, with rucaparib 10 µM, 100% = cells with rucaparib alone) 125% | viability ([10]; at 1.25 µM, OCI-C5x cells, without rucaparib) 123% | viability ([10]; at 5 µM, OCI-C5x cells, with rucaparib 10 µM, 100% = cells with rucaparib alone) 114% | viability ([10]; at 5 µM, OCI-C5x cells, without rucaparib) 120%
0.859: fold change [7, 13]
1570: cell count [7, 15]
1360: cell count [7, 14]
-1.97: SSMD [8]

Clc1ccc(C2(c3ccc(-c4cn[nH]c4)cc3)CCNCC2)cc1
-3.02: z-score [9, 17]
2520: cell count [7, 14]
2760: cell count [7, 15]
1.06: fold change [7, 13]
active: AC50 [1] 18.6 µM | AC50 [4] 14.8 µM | AC50 [5] 10.5 µM | z-score [9, 16] 5.75
inactive: outcome [2] | outcome [11] | fold change [7, 12] 0.914
